# Whole data set: some 81,000 sequences, median “one-hybrid fitness for binding parS DNA” near -0.17, cut for the highest 2% near 0.51. What follows is part of a selection rich in the highest values, with near analogues and random picks from the rest.
# B1: Caulobacter ParB omega fusion; a variant is named by its letters at X, in order, B8GW30 (parent)
# chain: MESVVVGEPGMSEGRRGLGRGLSALLGEVDAAPAQAPGEQLGGSREAPIEILQRNPDQPRRTFREEDLEDLSNSIREKGVLQPILVRPSPDTAGEYQIVAGERAWRAAQRAGLKTVPIMVRELDDLAVLEIGIIENVQRADLNVLEEALSYKVLMEKFERTQENIAQTIGKSXSHVANXMRLLXLPDEVQSYLVSGELTAXHARAIAAAADPVALAKQIIEGGLSVRETEALARKAPNLSAGKSKGGRPPRVKDTDTQALESDLSSVLGLDVSIDHRGSTGTLTITYATLEQLDDLCNRLTRGI
# Variants of: B1
# Experiment: one-hybrid fitness for binding parS DNA (scaled: cognate 1, non-cognate 0); higher = stronger binding
# Details: with parS DNA site
# Procedure, shortened: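 Fitness is the rescaled log change in variant-to-wild-type read ratio, measured by Illumina sequencing of plasmids before and after bacterial one-hybrid selection. The scale puts cognate at 1 and non-cognate at 0. Selection of Caulobacter ParB libraries, four specificity codons randomised, took place in E. coli USO with a HIS3 reporter, site 19 bp from the promoter, over 48 hours at 37°C on M9-minus-histidine with 0.1 mM IPTG and 5 mM 3-AT.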
row,Variant,one-hybrid fitness for binding parS DNA
1,RPKW,≤ 0.2
2,RTDW,≤ 0.2
3,RTVW,0.218
4,NNGS,≤ 0.2
5,PVIL,≤ 0.2
6,PSIS,≤ 0.2
7,TSQY,≤ 0.2
8,PQCN,≤ 0.2
9,RTDD,≤ 0.2
10,RTDP,≤ 0.2
11,RTNH,≤ 0.2
12,RTNF,0.403
13,RTNG,0.968
14,RTDG,0.935
15,MGVN,≤ 0.2
16,DGDV,≤ 0.2
17,WCVR,≤ 0.2
18,CTRY,≤ 0.2
19,YMTL,≤ 0.2
20,CALA,≤ 0.2
21,RNGH,≤ 0.2
22,RNSH,≤ 0.2
23,RNWG,0.651
24,RNGG,0.841
25,RNWQ,≤ 0.2

row,Variant,one-hybrid fitness for binding parS DNA
1,RNSG,0.921
2,RNLG,0.831
3,RNWM,≤ 0.2
4,RNGN,0.242
5,RNSD,≤ 0.2
6,RNLY,0.303
7,RNLQ,≤ 0.2
8,DCGR,≤ 0.2
9,MWMK,≤ 0.2
10,TMVR,≤ 0.2
11,TWPL,≤ 0.2
12,YNCT,≤ 0.2
13,YGAI,≤ 0.2
14,AARF,≤ 0.2
15,ITIY,≤ 0.2
16,RNQQ,≤ 0.2
17,RNHK,≤ 0.2
18,RNQG,0.882
19,RNYG,0.789
20,RNCF,≤ 0.2
21,RNCG,0.771
22,RNQF,≤ 0.2
23,RNYP,≤ 0.2
24,RNYR,≤ 0.2
25,RNCH,≤ 0.2

row,Variant,one-hybrid fitness for binding parS DNA
1,RNHM,≤ 0.2
2,RNHG,0.866
3,GTAW,≤ 0.2
4,LGVR,≤ 0.2
5,PMST,≤ 0.2
6,LAKV,≤ 0.2
7,PYNM,≤ 0.2
8,TKAL,≤ 0.2
9,PHQS,≤ 0.2
10,QTGN,≤ 0.2
11,NQIG,≤ 0.2
12,LHGR,≤ 0.2
13,WVYT,≤ 0.2
14,VPRP,≤ 0.2
15,RNRG,0.94
16,RNRY,0.503
17,RNRK,≤ 0.2
18,FALT,≤ 0.2
19,KIQT,≤ 0.2
20,TSHI,≤ 0.2
21,RVKR,≤ 0.2
22,RVVR,≤ 0.2
23,RVKC,0.813
24,RVVQ,≤ 0.2
25,RVKF,0.355

row,Variant,one-hybrid fitness for binding parS DNA
1,RVVC,0.914
2,DKVG,≤ 0.2
3,QKKI,≤ 0.2
4,HVMR,≤ 0.2
5,RLEH,0.228
6,RFEP,≤ 0.2
7,RFEN,0.342
8,RAEN,0.337
9,RPES,≤ 0.2
10,RAES,0.948
11,RLEP,≤ 0.2
12,RLES,1
13,RCEP,≤ 0.2
14,RCES,1.02
15,RFES,0.881
16,RAED,≤ 0.2
17,SMRL,≤ 0.2
18,HSNG,≤ 0.2
19,IHDA,≤ 0.2
20,GPGK,≤ 0.2
21,LPNM,≤ 0.2
22,LTRT,≤ 0.2
23,GAAR,≤ 0.2

# Source: a collection of fitness landscapes (doi:10.1016/j.celrep.2020.107928)
